Rows were chosen to be rich in hits. Some 10% of all compounds tested hit in one or more screens of this group.
GPT2 inhibitor: GPT2 alanine aminotransferase inhibition. Recombinant GPT2, coupled pyruvate oxidase/HRP Amplex Red fluorescence. 100,000 compounds, 0.25% hits. AID 1671188. Potency, µM (series often up to 57.7 µM), hits mostly inhibitors. Q8TD30; further: nearly all actives have a fitted effect of over 60% in size
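Recombinant GPT2 (10ng/uL) with 250uM a-KG and 2mM L-alanine, 30 min at room temperature, in HEPES pH 7.5 buffer. Pyruvate detected by pyruvate oxidase/HRP/Amplex Red fluorescence after 30 min in the dark; AOA (50uM) as positive control.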
3T3 cytotox: kills NIH 3T3 cells | NIH 3T3 viability, CellTiter-Glo ATP luminescence, 48-72 h | Potency, µM (series often up to 96.7 µM), usual class: inhibitors | 94,000 compounds, 4.3% hits; further: nearly all actives have a fitted effect of over 55% in size
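Mouse fibroblast NIH 3T3 cells, 400 per well, received compound via pintool and were incubated for 48 or 72 hr prior to CellTiter-Glo ATP luminescence measurement.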
FLuc inh: inhibitors of firefly (Photinus pyralis) luciferase | P08659 | purified P. pyralis luciferase, luminescence, biochemical | Potency, µM (series often up to 115 µM), most hits filed as inhibitors | 76,000 compounds, 2.5% hits | AID 1347043; further: nearly all actives have a fitted effect of over 65% in size
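Cell-free enzyme assay, 10nM P. pyralis luciferase, luciferin and ATP each at 10uM. Inhibition profiled over a 6-point titration, read as luminescence.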
HEK293 tox: cytotoxic compounds in HEK 293 cells; HEK 293 viability, ATP luminescence (CellTiter-Glo), 48-72 h; Potency, µM (top dose mostly 115 µM), hits mostly inhibitors; 94,000 compounds, 6.6% hits; further: nearly all actives have a fitted effect of over 60% in size
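Luminescence from cellular ATP, measured with CellTiter-Glo, indicates HEK 293 viability. Cells plated at 250 cells/well are treated with compound for 48 or 72 hr at 37 degree Celsius before reagent addition.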
hNpr1 antagonist: antagonists of human natriuretic peptide receptor Npr1; P16066; HEK293 hNpr1 GloSensor cGMP, ANP-stimulated luminescence; Potency, µM (series often up to 46.3 µM), hits mostly inhibitors; 76,000 compounds, 1.6% hits; AID 1347048; calls by dose curve; further: nearly all actives have a fitted effect of over 60% in size
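Compound pre-incubated 30 min at room temperature on GloSensor-loaded HEK293 cells stably carrying hNpr1 and the pGS-40F cGMP biosensor. Stimulation uses hNppA at 0.1 nM final; luminescence is taken at baseline and 20 min post-agonist.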
Numbers stand for hits; 0 = inactive; ? = inconclusive; - = no result shown; ! = repeats disagree. Unless noted, the call rests on the fitted dose curve; in most records, active means well fitted curve in the direction sought with a large enough effect; inconclusive means small, poorly fitted or top-dose-only effect, or another doubt; inactive means no such curve, though single readings can be large; an effect the other way counts as inactive or inconclusive.

SMILES | GPT2 inhibitor | 3T3 cytotox | FLuc inh | HEK293 tox | hNpr1 antagonist
Cc1ccc(S(=O)(=O)NC[C@H]2O[C@@H](CC(=O)N3CCN(c4ccccc4)CC3)[C@H](O)[C@@H]2O)cc1 | 0 | 0 | 0 | 0 | 0
COc1cc(F)ccc1-c1cc2c(ccn2CC2CCN(C)CC2)c(N2CCOCC2)n1 | 0 | 71µM | 0 | 100µM | 0
COc1ccccc1-c1ccc(C(=O)N2CCC(C(=O)NCc3ccccc3)CC2)cc1 | 0 | ? | - | ? | -
COc1ccc(-c2noc(-c3cccn3CC(=O)N3CCN(c4ccc(F)cc4)CC3)n2)cc1F | 0 | 0 | 0 | 0 | 0
Cc1ccc(CN2C(=O)[C@@H]3C[C@@H](O)CN3C3(CN(CCC(C)C)C3)C2=O)o1 | 0 | 0 | 0 | 0 | 0
OCCc1ccc(Nc2cnc3ccc(N4CCOCC4)nn23)cc1 | 0 | ? | 0 | 0 | 0
Cc1ccc(CN2Cc3[nH]cnc3C[C@H]2c2nc(-c3ccc4ccccc4c3)no2)cc1 | 0 | 44.7µM | 63.1µM | 63.1µM | 0
CSc1ccc(NC(=O)Nc2cccc(-c3ccc(N4CCOCC4)nn3)c2)cc1 | 0 | ? | 0.56µM | ? | 11µM
COc1ccc(-n2nc(C3CCN(Cc4ccc(OC(F)(F)F)cc4)CC3)[nH]c2=O)cc1 | 0 | 0 | 0 | ? | ?
CC(C)CCN1C[C@@H]2[C@H](C1)N(Cc1ccccc1F)C(=O)C(C)(C)[S+]2(=O)[O-] | 0 | ? | 0 | ? | 0
CSc1ccc(-c2cccc(C(=O)NCCNC(=O)c3ccc(Cl)nc3)c2)cc1 | 0 | 0 | - | 0 | -
CCCNC(=O)N1CCC(Cc2ccc(CCNC(C)=O)cc2)CC1 | 0 | ? | - | 44.7µM | -
CNC(=O)c1cc2cc(-c3c(C)noc3C)nc(-c3cnn(C)c3)c2o1 | 0 | ? | 0 | ? | 0
COc1cccc(-c2cccc(CN3CCCC3C(=O)NCc3cccc(F)c3)c2)c1 (stereo unspecified) | 0 | 35µM | - | ? | -
COc1cccc(NC(=O)[C@@H]2C[C@@H](c3ccc(F)cc3)N(CCOc3ccccc3)C2)c1 | 0 | ? | 0 | 40µM | ?
COc1ccc2[nH]c(C(=O)N3CCC4(CC3)CC(O)CCO4)cc2c1 (stereo unspecified) | 0 | 0 | 0 | 0 | 0
O=C(C1CCCN1C(=O)C1CCCC1)N1CCC(N2Cc3cccn3C2=O)CC1 (stereo unspecified) | 0 | 0 | - | 0 | -
COc1ccc2nc([C@H]3CCN(Cc4cccc(OC(F)(F)F)c4)C3)[nH]c2c1 | 0 | 89.1µM | ? | 100µM | ?
Cc1nn(C)c(C)c1S(=O)(=O)N1CCC2(CC1)c1[nH]c3ccccc3c1CCN2C | 0 | 0 | 0 | 89µM | 0
COc1cc(CNC(=O)c2cc(-c3ccc(Cl)cc3Cl)nc3c2cnn3C)cc(OC)c1 | 0 | ? | - | 44.7µM | -
Cc1noc(C)c1-c1cc2c(cc(-c3ccccc3)n2C)c(-c2ccnn2C)n1 | 0 | ? | 0 | 35µM | 0
Cc1ccc(-c2nc(C)c(C(=O)Nc3ccc4c(c3)C(=O)N3CCC[C@H]3C(=O)N4)s2)cc1 | 0 | 0 | 28.2µM | ? | 0
O=C(c1ccc(C(F)(F)F)cc1)N1CCc2nc(C3CC3)nc(-c3ccc(Cl)cc3)c2CC1 | 0 | ? | 0 | 28µM | 0
O=C(C1CCCC1)N1CCC(C(=O)N2CCCC2c2ccccn2)CC1 (stereo unspecified) | 0 | 0 | 0 | 0 | 0
OCC1(Cc2ccccc2)CCCN(Cc2cnn(-c3cccc(Cl)c3)c2)C1 (stereo unspecified) | 0 | 79µM | 0 | 79µM | 0
SMILES | GPT2 inhibitor | 3T3 cytotox | FLuc inh | HEK293 tox | hNpr1 antagonist
Cc1nc(CCC(=O)NCc2cc(Cl)cc3c(C)c(-c4ccccc4)[nH]c23)n[nH]1 | 0 | ? | 32µM | ? | 0
CCn1cnnc1CC1CCCN(S(=O)(=O)c2ccccc2C)C1 (stereo unspecified) | 0 | 0 | 0 | ? | 0
COc1ccc(CN2CCOC[C@H](Oc3ccccc3)C2)cc1 | 0 | ? | 0 | ? | 0
COc1ccc(OC)c(-c2ccc3ncn(-c4ccc(F)cc4F)c(=O)c3n2)c1 | 0 | ? | 0 | ? | 0
C=CCc1ccccc1OCCN(C)Cc1ccc(S(C)(=O)=O)cc1 | 0 | ? | 0 | 39.8µM | 0
Cc1ccc(-c2cc(C(=O)NCc3cccc(Cl)c3)c3cnn(C)c3n2)c(C)c1 | 0 | ? | - | 31.6µM | -
O=C(c1ccc(OCCN2CCCCC2)cc1)c1c(-c2ccc(O)cc2)sc2cc(O)ccc12 | 8.9µM! | - | - | - | -
O=C(NCc1cccnc1)c1ccc2oc(-c3ccc(C(F)(F)F)cc3)nc2c1 | 0 | ? | 0 | 11.2µM | ?
CCOc1ccc(NC(=O)Cn2cccc2-c2nc(-c3ccccc3)no2)cc1 | 0 | ? | 0 | 28µM | 0
c1cncc(CN2CC[C@H](c3nc4ccccc4[nH]3)C2)c1 | 0 | 0 | 0 | ? | 0
COc1ccc(NC(=O)C2CCN(C(=O)c3ncn4c3COC(c3ccc(F)cc3)C4)CC2)cc1F (stereo unspecified) | 0 | 0 | ? | 0 | 0
COc1ccccc1-c1ccc(CN2CCC(N[S+](=O)([O-])c3cccc(C(F)(F)F)c3)C2)cc1 (stereo unspecified) | - | 13µM | - | 20µM | -
COc1ccc(OC)c(-c2cnc3[nH]cc(CC(=O)NCc4cccnc4)c3c2)c1 | 0 | ? | 0 | ? | ?
COc1c(O[C@@H]2O[C@H](CO)[C@@H](O)[C@H](O)[C@H]2O)c(CCC(=O)O)cc2ccoc12 | 0 | - | - | - | -
COC(=O)C1=C(C)N=C2SC=C(CC(=O)NCc3ccccc3)N2C1c1ccccc1C (stereo unspecified) | 0 | ? | 0 | 45µM | 0
Cn1nccc1C(=O)N1CCC2(CC1)OC(=O)N(Cc1ccccc1)C2(C)c1ccccc1 (stereo unspecified) | 0 | ? | 0 | 0 | 0
COc1ccccc1-c1ccc(C(=O)N2CCC(NC(=O)Nc3ccccc3)CC2)cc1 | 0 | ? | - | 40µM | -
Cc1cc(C)cc(-c2ccc(CN3CCCC(N[S+](=O)([O-])c4c(C)noc4C)C3)cc2)c1 (stereo unspecified) | 0 | 35µM | - | 25µM | -
Cc1c(-c2ccccc2)[nH]c2c(CNC(=O)Cn3ccc(=O)[nH]c3=O)cc(Cl)cc12 | 0 | ? | ? | ? | 0
COc1ccc(CN2CCNc3cc(Nc4ccccc4)ncc3C2)cc1 | 0 | ? | 0 | 70.8µM | 0
N#Cc1ccc(C(=O)NC2CCCN(c3cc(-c4ccc(F)cc4)[nH]n3)C2)cc1 (stereo unspecified) | 0 | 0 | 0 | ? | 0
COc1cccc(NC(=O)NC[C@H]2O[C@@H](CO)[C@@H](O)[C@H]2N(C)CCc2ccccc2)c1 | 0 | 0 | 0 | 0 | 0
COc1ccc(NC(=O)c2nc3sccn3c2-c2ccccc2)cc1 | 0 | ? | - | ? | -
O=C(NC1CC1)c1ccccc1OC1CN(Cc2cccc(C(F)(F)F)c2)C1 | 0 | ? | 0 | 32µM | 0

Source: PubChem
